In the library only some 19% were active in any assay of this set; here they are far more common.
DT40 TDP1 no CPT: qHTS for Inhibitors of human tyrosyl-DNA phosphodiesterase 1 (TDP1): qHTS in cells in absence of CPT. DT40 Tdp1-/- hTDP1 cells, no CPT, ATP luminescence, 48 h. Potency, µM (series often up to 46.2 µM), inactives show at the top dose activity change, negative = growth inhibition, most hits filed as inhibitors. 15% of 420,000 active; further: potency means the concentration at half of the fitted maximal effect; nearly all actives have a fitted effect of over 55% in size
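A cellular qHTS used chicken DT40 cells lacking endogenous Tdp1 but carrying stably transfected human TDP1. Compounds were applied without camptothecin, and cell growth kinetics were judged by ATP-dependent luminescence after ≥48 hr.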
IL-1B inflam inh: inflammasome signaling inhibition, IL-1 beta readout; THP-1 LPS/ATP IL-1B secretion, AlphaLISA, 16 h; hits give low values; activity change, % at 57.5 µM; 4.7% of 360,000 active; in the data active means activity change below about -50%; inconclusive means mostly about -30% to -49%
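THP-1 cells pretreated 1 hr with compounds (up to 57.5 uM final), then stimulated with LPS (250 ng/mL final) plus ATP (1.25 mM final); secreted IL-1B measured by AlphaLISA after 16 hr, decreased signal indicating inhibition.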
ELG1 DNA repair: blocks ELG1-dependent DNA repair in HEK293T cells; HEK293T ELG1-luciferase reporter, luminescence, 16 h; DNA damage induced by 5-fluorouridine; Potency, µM (top dose mostly 46.1 µM), without a hit: at the highest dose activity change, negative = inhibition, actives largely listed as inhibitors; 2.3% of 330,000 active; further: potency means the concentration at half of the fitted maximal effect; nearly all actives have a fitted effect of over 55% in size
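Quantitative HTS, concentration-response format. 2,000 cells/well co-treated with 5-fluorouridine and compound, 16 hr in 5% CO2 at 37 °C; ONE-Glo luminescence read after 30 min.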
Giardia killer: Giardia lamblia killing. Giardia lamblia trophozoite viability. activity change, % at 7.66 µM, hits read low. 0.15% of 340,000 active. AID 540267; in the data active means activity change below about -80%; inconclusive means between about -30% and that limit;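 further: parasites exposed to compound for two days anaerobically before the ATP read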
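Giardia lamblia trophozoites (100 cells/well) were incubated with compounds for 48 h at 37 deg C under anaerobic conditions. Viability was read as ATP content by one-step luminescence after 15-30 min at room temperature.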
TDP1 cell CPT: DT40-hTDP1 cell growth loss with CPT | chicken DT40 Tdp1-/-;hTDP1 cells + 20 nM CPT, ATP luminescence, 48 h | Potency, µM (titrated, usually from 46.2 µM), for the others: top-dose activity change, negative = growth inhibition, hits mostly inhibitors | 12% of 420,000 active; further: potency means the concentration at half of the fitted maximal effect; nearly all actives have a fitted effect of over 55% in size
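Chicken DT40 Tdp1-/- cells stably complemented with human TDP1 were seeded at 400 cells/well in medium containing 20 nM camptothecin, exposed to pin-transferred compounds, and grown at 37 °C for at least 48 hr. Viability was read as ATP luminescence.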
TDP1 inh: blocks human tyrosyl-DNA phosphodiesterase 1. recombinant TDP1, AlphaScreen DNA substrate cleavage. 0.28% of 350,000 active. Potency, µM (titrated, usually from 130 µM), for inactives: at the top dose activity change, negative = inhibition, usual class: inhibitors. Q9NUW8. AID 485290; further: potency means the concentration at half of the fitted maximal effect; nearly all actives have a fitted effect of over 40% in size
Target sequence (Q9NUW8 whole entry, looked up): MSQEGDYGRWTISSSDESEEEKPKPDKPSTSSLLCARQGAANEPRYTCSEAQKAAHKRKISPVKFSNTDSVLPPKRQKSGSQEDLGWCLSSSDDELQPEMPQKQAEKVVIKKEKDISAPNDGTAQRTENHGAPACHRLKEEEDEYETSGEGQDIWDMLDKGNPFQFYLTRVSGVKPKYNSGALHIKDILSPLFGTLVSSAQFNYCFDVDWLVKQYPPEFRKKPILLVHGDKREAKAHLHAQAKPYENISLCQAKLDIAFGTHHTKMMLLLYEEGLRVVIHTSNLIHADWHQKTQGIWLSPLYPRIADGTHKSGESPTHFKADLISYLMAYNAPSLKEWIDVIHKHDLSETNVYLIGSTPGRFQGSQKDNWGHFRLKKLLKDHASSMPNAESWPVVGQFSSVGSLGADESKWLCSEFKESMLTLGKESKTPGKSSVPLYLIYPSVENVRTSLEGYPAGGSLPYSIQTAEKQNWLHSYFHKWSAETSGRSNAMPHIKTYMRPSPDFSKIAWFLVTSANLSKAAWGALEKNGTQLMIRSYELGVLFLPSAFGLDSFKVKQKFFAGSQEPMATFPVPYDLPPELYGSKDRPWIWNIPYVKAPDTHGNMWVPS
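Here, a 5' biotin and 3' phosphotyrosine-FITC DNA oligonucleotide reports Tdp1 activity: intact substrate bridges AlphaScreen beads, while cleavage leaves a 3' phosphate and drops signal. All incubations at room temperature.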
* = called active by the depositor; [ ] = remark or other dose. Unless noted, the call rests on the fitted dose curve; in most records, active means well fitted curve in the direction sought with a large enough effect; inconclusive means small, poorly fitted or top-dose-only effect, or another doubt; inactive means no such curve, though single readings can be large; an effect the other way counts as inactive or inconclusive. On the % scale 0 is the no-effect control and ±100 the full control effect.

Cc1c(CCOC(=O)C23CC4CC(CC(C4)C2)C3)sc[n+]1CC#N was read as DT40 TDP1 no CPT 5.2µM*, IL-1B inflam inh -102*, ELG1 DNA repair -7%, Giardia killer -2, TDP1 cell CPT 3.3µM* and TDP1 inh 3%.
Screening Cc1ccc(Cn2nnc3sc4c(c3c2=O)CCC(C)C4)cc1 (stereo not given) returned DT40 TDP1 no CPT inconclusive, TDP1 cell CPT -28% and TDP1 inh 1%.
Screening COC(=O)c1ccc(N2CCOCC2)c(NC(=O)c2cc3ccccc3o2)c1 returned DT40 TDP1 no CPT -1%, IL-1B inflam inh 7, Giardia killer 14 and TDP1 cell CPT 3%.
`Cc1ccc(C(=O)NCCCc2ccccc2)s1` gave DT40 TDP1 no CPT -10%, IL-1B inflam inh -9, ELG1 DNA repair inconclusive, Giardia killer 19, TDP1 cell CPT -22% and TDP1 inh 5%.
Screening CCOC(=O)C1=C(COC(=O)COc2ccccc2C#N)NC(=O)NC1C (stereo not given) returned DT40 TDP1 no CPT -11%, IL-1B inflam inh 33, ELG1 DNA repair inconclusive, Giardia killer -7 and TDP1 cell CPT 2%.
Cc1cc(C)n(-c2ccc(C(=O)Nc3cc(S(=O)(=O)N(C)C)ccc3Cl)cc2)n1 was read as DT40 TDP1 no CPT inconclusive, IL-1B inflam inh -24, ELG1 DNA repair inconclusive, Giardia killer 6, TDP1 cell CPT 16µM* and TDP1 inh 3%.
`C=CCNC(=S)Nc1ccc2nc(C)c(C)nc2c1` gave DT40 TDP1 no CPT 18µM*, IL-1B inflam inh 11, ELG1 DNA repair inconclusive, Giardia killer 0, TDP1 cell CPT inconclusive and TDP1 inh 8%.
For Cn1nc(-c2ccc(OCC(N)=O)cc2)c2ccccc2c1=O the results were DT40 TDP1 no CPT 2%, IL-1B inflam inh 10, ELG1 DNA repair inconclusive, Giardia killer -1, TDP1 cell CPT -2% and TDP1 inh 0%.
CCOc1ccc(/C=C2\SC(=S)NC2=O)cc1OC was read as DT40 TDP1 no CPT inconclusive, IL-1B inflam inh 11, ELG1 DNA repair 39%, Giardia killer 3, TDP1 cell CPT inconclusive and TDP1 inh 0%.
CCOC(=O)[C@]12CCCC=C1N(CCc1ccc(OC)c(OC)c1)C(=O)[C@H](CC(=O)N1CCCCC1)C2 was read as DT40 TDP1 no CPT 12µM*, IL-1B inflam inh -25 and TDP1 cell CPT 15µM*.
Screening Cc1ccccc1-c1nc(CN2CCCC(C(=O)NCc3ccc(Cl)cc3)C2)c(C)o1 (stereo not given) returned DT40 TDP1 no CPT inconclusive, TDP1 cell CPT -23% and TDP1 inh -1%.
For c1ccc2c(c1)ccn1c(Cc3ccsc3)c(C3CCCCC3)nc21 the results were DT40 TDP1 no CPT 15µM*, IL-1B inflam inh 11 and TDP1 cell CPT 18µM*.
Screening CN(C)/C=C/C(=O)c1ccc(Cl)cc1 returned DT40 TDP1 no CPT -7%, IL-1B inflam inh -19, ELG1 DNA repair inconclusive, Giardia killer 27, TDP1 cell CPT -9% and TDP1 inh -2%.
Screening Cc1ccc(C)c(S(=O)(=O)N2CCCCC2CCNC(=O)C(=O)NC2CC2)c1 (stereo not given) returned DT40 TDP1 no CPT inconclusive, IL-1B inflam inh 16, ELG1 DNA repair -13%, Giardia killer 4, TDP1 cell CPT -21% and TDP1 inh 4%.
For CC(N)(Cc1ccc(O)cc1)C(=O)O (stereo not given) the results were TDP1 inh 7%[56.1 µM].
`COc1cc(/C=C2\C=Cc3ccccc32)cc(OC)c1OC` gave DT40 TDP1 no CPT 16µM* and TDP1 cell CPT inconclusive.

Source: PubChem (National Center for Advancing Translational Sciences (NCATS))
